High-throughput results (PubChem BioAssay)
Compounds with a hit are over-represented: about 3.1% of the library has one in this group of screens.
C2C12 statin = suppressors of simvastatin-induced myotoxicity in C2C12 myotubes. ATP luminescence, 48 h; scaled: DMSO 0, geranylgeraniol control 100. rescue of ATP level, % at 7.49 µM. 330,000 tested, 0.78% active. AID 602340;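 active means mean ATP rescue above about 67%, or every replicate alone reaching that limit, limit read from the data, passing the limit was not always enough; inconclusive means no clear call, values can overlap the other calls; inactive means mean under the limit and some replicate under it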;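 further: myotubes were challenged with 10 µM simvastatin during compound exposure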
Wnt act = activates Wnt/beta-catenin signaling in a reporter cell assay; activator, plate reader; activation, % at 9.35 µM; 300,000 tested, 1.2% active; in the data active means activation above about 30%, passing the limit was not always enough; inconclusive means no clear call, values can overlap the other calls;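 further: 0% = neutral control wells and 100% = positive control wells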
esBAF inh = blocks esBAF chromatin remodeling in mouse ES cells; Bmi1-luciferase knock-in reporter, 24 h; 100% = twice the neutral-well signal; AID 602393; 350,000 tested, 2% active; reporter increase, % at 12.5 µM; in the data active means activation above about 40%; inconclusive means no clear call, values can overlap the other calls;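 further: 0% = median of the plate's neutral control wells and 100% = double that signal; a rise in the Bmi1 reporter signal indicates esBAF inhibition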
MITF act = activators of MITF-driven TRPM1 promoter activity in SK-MEL-5 cells; activation, % at 12.5 µM; 300,000 tested, 0.75% active; AID 588334; SK-MEL-5 TRPM1-promoter luciferase, 24 h; % of positive control, neutral wells = 0;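 active means mean activation of at least 80% with every replicate also reaching 80%; inconclusive means mean reaches 80% but some replicate falls short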;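 further: 0% = neutral control wells and 100% = parthenolide positive control wells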
Rtt109 Vps75 = C. albicans Rtt109 histone acetyltransferase inhibition; Q5AAJ8; purified Rtt109/Vps75, ThioGlo CoA-SH fluorescence, 4 h; inhibition, % at 34.9 µM; 330,000 tested, 0.16% active; AID 540336;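 active means inhibition of at least 50% in every replicate; inconclusive means best replicate reaches 50% inhibition but some replicates fall short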
Target sequence (Q5AAJ8 whole entry, looked up): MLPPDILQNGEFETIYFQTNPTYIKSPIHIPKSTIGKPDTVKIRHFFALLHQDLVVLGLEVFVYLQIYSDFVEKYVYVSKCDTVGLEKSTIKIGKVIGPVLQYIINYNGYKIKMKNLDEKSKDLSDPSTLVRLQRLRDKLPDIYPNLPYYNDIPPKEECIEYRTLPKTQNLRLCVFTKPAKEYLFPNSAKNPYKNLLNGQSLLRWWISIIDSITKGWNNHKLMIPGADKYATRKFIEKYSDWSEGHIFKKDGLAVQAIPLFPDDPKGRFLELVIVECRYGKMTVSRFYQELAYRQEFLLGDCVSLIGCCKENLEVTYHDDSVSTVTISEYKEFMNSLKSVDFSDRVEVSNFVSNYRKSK
Active calls of the source: *.

`C[C@@H]1CN([C@@H](C)CO)C(=O)Cc2cc(NC(=O)CCCCCC(=O)Nc3ccccc3N)ccc2O[C@H]1CN(C)Cc1ccc(C(F)(F)F)cc1` gave C2C12 statin inconclusive and esBAF inh -6.
`CC(=O)c1ccccc1NC(=O)COC(=O)c1c(C)nn(-c2ccccc2)c1C` gave C2C12 statin -1, Wnt act 42*, esBAF inh 33, MITF act 29 and Rtt109 Vps75 10.
`C=CCN=C(NC#N)SCC(=O)c1cccc(OC)c1` gave C2C12 statin 112*, Wnt act 26, esBAF inh -5, MITF act 73 and Rtt109 Vps75 -4.
Screening O=C(/C=C\Nc1ccc(Br)cc1)c1cccnc1 returned Wnt act 38*, MITF act 37 and Rtt109 Vps75 -3.
COc1ccc2cc(C(=O)NCCc3ccccc3)[nH]c2c1 was read as C2C12 statin 1, Wnt act 13, esBAF inh 43*, MITF act inconclusive and Rtt109 Vps75 -5.
`Cc1ccsc1/C=C1\CCC(C2CCCC2)C1=O` (configuration not stated) gave C2C12 statin -5, Wnt act 47*, esBAF inh 34, MITF act 76 and Rtt109 Vps75 1.
Cc1ccc(NC(=O)c2cc(-c3cccs3)on2)cc1C was read as C2C12 statin -1, Wnt act 39*, esBAF inh 52*, MITF act 99* and Rtt109 Vps75 -2.
COc1ccc(NC(=O)N(C)C[C@@H]2OCCCC[C@H](C)Oc3ccc(NC(=O)Nc4c(C)noc4C)cc3C(=O)N([C@@H](C)CO)C[C@@H]2C)cc1 was read as C2C12 statin 9 and esBAF inh -1.
`COc1ccccc1N1CCN(/N=C\c2ccccc2)CC1` gave C2C12 statin -3, Wnt act 3, esBAF inh 36 and Rtt109 Vps75 2.
CC(/C=N/N1CCN(c2ccccn2)CC1)=C\c1ccccc1 was read as Wnt act 16, MITF act 65 and Rtt109 Vps75 0.
CC(C)CC#Cc1cnc2c(c1)C(=O)N([C@H](C)CO)C[C@@H](C)[C@H](CN(C)C(=O)CN1CCOCC1)O2 was read as C2C12 statin 15 and esBAF inh 1.
O=[N+]([O-])c1cccc(N/N=C/c2ccc(N3CCOCC3)cc2)c1 was read as C2C12 statin -8, Wnt act 13, esBAF inh 66*, MITF act 127* and Rtt109 Vps75 -1.
`Cc1ccc(S(=O)(=O)N(CC(=O)NCc2ccco2)Cc2ccccc2F)cc1` gave C2C12 statin 67*, esBAF inh 2, MITF act -4 and Rtt109 Vps75 30.
For CC(C)(C)Nc1nc(Nc2ccc([N+](=O)[O-])cc2)nc(NC(C)(C)C)n1 the results were C2C12 statin -13, Wnt act -3, esBAF inh 1 and Rtt109 Vps75 -1.
For COc1ccccc1C1NC(c2ccccc2OC)C(C)C(=O)C1C (configuration not stated) the results were C2C12 statin 1, esBAF inh 6, MITF act 0 and Rtt109 Vps75 8.
Screening C[C@H]1CN([C@@H](C)CO)C(=O)Cc2cc(NS(=O)(=O)c3cn(C)cn3)ccc2O[C@@H]1CN(C)Cc1ccc(C(F)(F)F)cc1 returned C2C12 statin 25 and esBAF inh 0.
Screening Cc1ccc(NC(=O)c2ccc(Br)o2)cc1S(=O)(=O)N(C)C returned C2C12 statin -9, Wnt act 23, esBAF inh 55*, MITF act 34 and Rtt109 Vps75 -3.
CC(C(=O)N1CCN(C(=O)c2ccco2)CC1)n1sc2ccccc2c1=O (configuration not stated) was read as C2C12 statin -13, Wnt act 2, esBAF inh 3, MITF act 3 and Rtt109 Vps75 5.
COc1ccc(/C=C/C(=O)NC(C)(C)C)cc1S(=O)(=O)N1CCOCC1 was read as Wnt act 0, MITF act -17 and Rtt109 Vps75 -25.
For Nc1c(-c2ccc(Cl)cc2)cnn1-c1cccc([N+](=O)[O-])c1 the results were C2C12 statin -8 and esBAF inh 64*.
For Cc1nn(-c2cccc([N+](=O)[O-])c2)c(N)c1-c1ccccc1 the results were C2C12 statin -3, Wnt act 15, esBAF inh 66*, MITF act 92* and Rtt109 Vps75 4.
For CC(C)(C)c1ccc(OCC(=O)N/N=C/c2cc(Br)ccc2OC(=O)c2ccco2)cc1 the results were C2C12 statin 135*, esBAF inh -3, MITF act -43 and Rtt109 Vps75 0.
